Laboratory results from PubChem BioAssay (Tox21).
Inconclusive results are not listed. The source made the active and inactive calls. Unless noted, calls follow the shape of the dose curve; as a rule, active = well fitted curve in the direction sought with a large enough effect in the repeat runs; inconclusive = weak or mixed curves; inactive = no such curve, though single readings can be large; an effect the other way counts as inactive or inconclusive.

Legend:
[1] = qHTS assay to identify small molecule antagonists of the estrogen receptor alpha (ER-alpha) signaling pathway using the BG1 cell line in the presence of 0.1 nM 17-beta-estradiol - cell viability counter screen (AID 1259241); also: nearly all actives have a fitted effect of over 40% in size
Outline: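 CellTiter-Fluor read (30 min, 37C) on ER-alpha/ERE-luc VM7Luc4E2 cells; 22 hr compound treatment; agonist 0.1 nM E2 final; same-well multiplex.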

[2] = qHTS assay to identify small molecule antagonists of the androgen receptor (AR) signaling pathway using the MDA cell line in the presence of 0.5 nM R1881 - cell viability counter screen (AID 1259242); also: nearly all actives have a fitted effect of over 45% in size
Outline: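 Cells seeded at 3,000/well and allowed 5 hr at 37C, 0% CO2 before compound transfer and R1881 (0.5 nM final) addition; 16 hr later, live-cell protease fluorescence indicated cytotoxicity.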

[3] = target: Estrogen receptor (Homo sapiens) (UniProt P03372); experiment: qHTS assay to identify small molecule antagonists of the estrogen receptor alpha (ER-alpha) signaling pathway using the BG1 cell line in the presence of 0.1 nM 17-beta-estradiol (AID 1259244); also: nearly all actives have a fitted effect of over 50% in size
Estrogen receptor (Homo sapiens), sequence (P03372 whole entry, looked up): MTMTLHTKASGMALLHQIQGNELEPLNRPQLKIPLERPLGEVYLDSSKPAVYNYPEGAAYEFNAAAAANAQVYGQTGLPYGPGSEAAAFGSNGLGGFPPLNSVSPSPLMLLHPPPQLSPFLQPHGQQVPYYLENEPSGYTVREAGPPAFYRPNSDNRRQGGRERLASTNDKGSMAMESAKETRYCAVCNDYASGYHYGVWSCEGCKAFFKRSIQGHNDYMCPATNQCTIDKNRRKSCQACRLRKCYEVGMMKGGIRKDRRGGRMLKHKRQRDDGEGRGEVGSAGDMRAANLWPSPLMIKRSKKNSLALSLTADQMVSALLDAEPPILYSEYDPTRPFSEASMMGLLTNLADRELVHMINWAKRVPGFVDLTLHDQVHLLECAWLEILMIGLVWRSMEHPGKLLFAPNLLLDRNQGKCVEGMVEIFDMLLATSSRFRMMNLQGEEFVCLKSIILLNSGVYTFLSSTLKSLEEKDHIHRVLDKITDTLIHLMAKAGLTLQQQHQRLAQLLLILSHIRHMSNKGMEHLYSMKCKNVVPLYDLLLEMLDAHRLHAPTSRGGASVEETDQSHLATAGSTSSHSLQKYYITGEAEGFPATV
Outline: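 Luciferase signal from VM7Luc4E2 ERE-reporter cells, co-dosed with test compound and 0.1 nM final 17beta-estradiol for 22 h, read with ONE-Glo.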

[4] = qHTS assay to identify small molecule HDAC inhibitors (AID 1259364);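 also: wild-type HCT-116 cells with endogenous class I/II HDAC activity; top concentration of the series differs between compounds; nearly all actives have a fitted effect of over 45% in size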
Outline: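 HCT-116 wt cells, 1,500/well, overnight attach. Compounds (DMSO) 2 h, 37 °C. HDAC-Glo I/II, 30 min RT. Luminescence.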

[5] = qHTS assay to identify small molecule HDAC inhibitors - cell viability counter screen (AID 1259365); also: series mostly up to about 92 µM; nearly all actives have a fitted effect of over 50% in size
Outline: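 To flag cytotoxic hits, 1,500 wild-type HCT-116 cells per well, plated the day before, receive test compounds for 2hr at 37 C before CellTiter-Glo reagent and a luminescence read.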

[6] = qHTS assay to identify small molecule agonists of the sonic hedgehog signaling (Shh) pathway - cell viability counter screen (AID 1259366); also: nearly all actives have a fitted effect of over 50% in size
Outline: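 Fluorescence from CellTiter-Fluor reports live cells in this counter screen. NIH/3T3-derived Gli1-Luc reporter cells receive test compounds for 24hr at 37C; reagent goes in at 23hr.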

[7] = qHTS assay to identify small molecule antagonists of the sonic hedgehog signaling (Shh) pathway - cell viability counter screen (AID 1259367); also: nearly all actives have a fitted effect of over 55% in size
Outline: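 Fluorescence read-out (CellTiter-Fluor, 1 hr at 37C) taken after 23 hr compound treatment of 3T3 Gli1-Luc cells stimulated with conditioned medium. Cells were seeded at 2,000 per well and pre-incubated 4 hr.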

[8] = qHTS assay to identify small molecule agonists of the sonic hedgehog signaling (Shh) pathway (AID 1259368; calls by dose curve;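 also: NIH/3T3-derived 3T3Gli1-Luc cells carrying a stable Gli1-driven firefly luciferase reporter; series mostly up to about 92 µM; nearly all actives have a fitted effect of over 15% in size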)
Outline: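 Following a 24 hr incubation with DMSO-dissolved compounds at 37 C, 5% CO2, Gli1-Luc NIH/3T3-derived cells received luciferase reagent for 30 min at room temperature prior to luminescence measurement.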

[9] = target: Estrogen receptor beta (Homo sapiens) (UniProt Q92731); experiment: qHTS assay to identify small molecule antagonists of the estrogen receptor beta (ER-beta) signaling pathway (AID 1259378; active = well fitted inhibition curve with a large enough effect in the signal ratio in the repeat runs, not every such curve was filed as active; the % refers to the signal ratio)
Estrogen receptor beta (Homo sapiens), sequence (Q92731 whole entry, looked up): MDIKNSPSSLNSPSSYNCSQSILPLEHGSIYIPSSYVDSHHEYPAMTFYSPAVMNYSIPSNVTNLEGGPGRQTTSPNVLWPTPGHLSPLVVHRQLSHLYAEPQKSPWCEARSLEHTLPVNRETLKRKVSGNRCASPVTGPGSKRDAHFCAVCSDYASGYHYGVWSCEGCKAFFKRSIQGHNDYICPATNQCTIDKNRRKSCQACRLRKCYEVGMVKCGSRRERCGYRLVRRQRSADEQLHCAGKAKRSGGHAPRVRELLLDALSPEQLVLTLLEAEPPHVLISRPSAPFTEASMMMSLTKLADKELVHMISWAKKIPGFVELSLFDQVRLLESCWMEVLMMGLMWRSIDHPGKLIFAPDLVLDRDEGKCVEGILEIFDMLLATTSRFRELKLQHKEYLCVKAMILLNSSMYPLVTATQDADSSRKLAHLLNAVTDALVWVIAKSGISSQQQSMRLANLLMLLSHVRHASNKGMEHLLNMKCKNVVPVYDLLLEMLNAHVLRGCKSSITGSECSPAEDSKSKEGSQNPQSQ
Outline: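 ER-beta-UAS-bla HEK293T cells in 2% charcoal-stripped FBS medium treated with compound plus 1nM final 17-beta-estradiol for 16 hr at 37C. Beta-lactamase reporter read by FRET substrate fluorescence after 2 hours at room temperature.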

[10] = qHTS assay to identify small molecule agonists of the androgen receptor (AR) signaling pathway in the presence of an antagonist - cell viability counter screen (AID 1259379);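 also: MDA-kb2 human breast cancer cells carrying an MMTV luciferase reporter; series mostly up to about 92 µM; nearly all actives have a fitted effect of over 25% in size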
Outline: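 Each compound was tested at 15 concentrations on MDA-kb2 cells in the presence of 3.0uM nilutamide. Viability was measured by CellTiter-Fluor fluorescence after a 16 hr incubation at 37C in a CO2-free atmosphere.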

[11] = qHTS assay to identify small molecule antagonists of the estrogen receptor beta (ER-beta) signaling pathway - cell viability counter screen (AID 1259382); also: series mostly up to about 92 µM; nearly all actives have a fitted effect of over 55% in size
Outline: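 CellTiter-Glo ATP luminescence measured after the LiveBLAzer read in the same wells; ER-beta-UAS-bla HEK293T cells, 16 hr compound treatment with 1nM 17-beta-estradiol agonist at 37C, 5% CO2.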

[12] = target: Estrogen receptor (Homo sapiens) (UniProt P03372); experiment: qHTS assay to identify small molecule agonists of the estrogen receptor alpha (ER-alpha) signaling pathway in the presence of an antagonist (AID 1259383; calls by dose curve; also: top concentration of the series differs between compounds; nearly all actives have a fitted effect of over 15% in size)
Outline: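 Luminescent ERE-luciferase reporter, VM7Luc4E2 cells (endogenous ER-alpha); 10.0nM ICI-182,780 final; 15-point compound titration; 22hr at 37C; ONE-Glo, 30min RT.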

[13] = target: Estrogen receptor beta (Homo sapiens) (UniProt Q92731); experiment: qHTS assay to identify small molecule agonists of the estrogen receptor beta (ER-beta) signaling pathway (AID 1259377; active = well fitted activation curve with a large enough effect in the signal ratio in the repeat runs, not every such curve was filed as active; the % refers to the signal ratio)
Outline: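 Screening used GripTite ER-beta-UAS-bla cells held in 2% charcoal-stripped FBS medium. After overnight (16 hr) compound incubation at 37C, beta-lactamase activity was detected with a FRET substrate by fluorescence.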

[14] = qHTS assay to identify small molecule agonists of the estrogen receptor beta (ER-beta) signaling pathway - cell viability counter screen (AID 1259380); also: nearly all actives have a fitted effect of over 30% in size
Outline: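 Compounds dissolved in DMSO were pin-transferred onto ER-beta-UAS-bla HEK293T cells that had settled 6 hr, and exposure ran 16 hr at 37C. Following the reporter read, CellTiter-Glo luminescence after 30 min at room temperature indicated cytotoxicity.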

[15] = qHTS assay to identify small molecule agonists or antagonists of the thyroid stimulating hormone receptor (TSHR) signaling pathway - wild type cell line counter screen (AID 1259384; calls by dose curve)
Outline: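 Wild-type Hek293 cells, 800/well, 18 h at 37C, then compound with Ro20-1724 for 30 min RT. cAMP by HTRF (cAMP-d2/anti-cAMP cryptate), 1 h RT, fluorescence read. 15 concentrations, triplicates.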

[16] = target: Androgen receptor (Homo sapiens) (UniProt P10275); experiment: qHTS assay to identify small molecule agonists of the androgen receptor (AR) signaling pathway in the presence of an antagonist (AID 1259381; calls by dose curve; also: nearly all actives have a fitted effect of over 15% in size)
Androgen receptor (Homo sapiens), sequence (P10275 whole entry, looked up): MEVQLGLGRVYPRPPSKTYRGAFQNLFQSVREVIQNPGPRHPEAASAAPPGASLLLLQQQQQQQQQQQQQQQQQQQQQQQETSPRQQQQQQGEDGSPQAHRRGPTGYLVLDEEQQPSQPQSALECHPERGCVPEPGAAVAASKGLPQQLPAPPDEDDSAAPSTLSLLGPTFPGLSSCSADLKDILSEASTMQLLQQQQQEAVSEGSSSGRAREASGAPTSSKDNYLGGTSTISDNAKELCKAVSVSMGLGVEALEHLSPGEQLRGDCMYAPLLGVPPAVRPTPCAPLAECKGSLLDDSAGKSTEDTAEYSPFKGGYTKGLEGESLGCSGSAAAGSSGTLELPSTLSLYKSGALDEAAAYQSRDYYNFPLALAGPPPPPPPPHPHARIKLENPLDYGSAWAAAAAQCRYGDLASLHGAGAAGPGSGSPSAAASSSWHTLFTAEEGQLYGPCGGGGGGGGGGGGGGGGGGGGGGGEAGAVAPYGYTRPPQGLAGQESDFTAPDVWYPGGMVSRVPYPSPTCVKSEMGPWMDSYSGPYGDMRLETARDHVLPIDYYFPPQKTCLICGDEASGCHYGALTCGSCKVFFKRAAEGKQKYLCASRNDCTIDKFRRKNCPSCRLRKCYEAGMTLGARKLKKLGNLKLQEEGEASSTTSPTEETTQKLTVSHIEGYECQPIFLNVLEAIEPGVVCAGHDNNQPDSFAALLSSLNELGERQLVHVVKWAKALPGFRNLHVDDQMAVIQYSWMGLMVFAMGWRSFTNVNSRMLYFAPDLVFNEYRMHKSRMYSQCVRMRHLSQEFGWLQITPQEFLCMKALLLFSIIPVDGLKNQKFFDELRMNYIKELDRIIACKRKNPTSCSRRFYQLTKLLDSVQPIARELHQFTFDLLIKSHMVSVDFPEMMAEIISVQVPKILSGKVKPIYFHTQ
Outline: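 Plated MDA-kb2 cells (3,000/well) were pre-incubated 5hr, given nilutamide (3.0uM final) or buffer, then dosed with compounds in DMSO at 15 concentrations. Luciferase activity was quantified by luminescence after 16hr at 37C.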

[17] = target: Thyrotropin receptor (Homo sapiens) (UniProt P16473); experiment: qHTS assay to identify small molecule antagonists of the thyroid stimulating hormone receptor (TSHR) signaling pathway (AID 1259385; calls by dose curve; also: nearly all actives have a fitted effect of over 20% in size)
Thyrotropin receptor (Homo sapiens), sequence (P16473 whole entry, looked up): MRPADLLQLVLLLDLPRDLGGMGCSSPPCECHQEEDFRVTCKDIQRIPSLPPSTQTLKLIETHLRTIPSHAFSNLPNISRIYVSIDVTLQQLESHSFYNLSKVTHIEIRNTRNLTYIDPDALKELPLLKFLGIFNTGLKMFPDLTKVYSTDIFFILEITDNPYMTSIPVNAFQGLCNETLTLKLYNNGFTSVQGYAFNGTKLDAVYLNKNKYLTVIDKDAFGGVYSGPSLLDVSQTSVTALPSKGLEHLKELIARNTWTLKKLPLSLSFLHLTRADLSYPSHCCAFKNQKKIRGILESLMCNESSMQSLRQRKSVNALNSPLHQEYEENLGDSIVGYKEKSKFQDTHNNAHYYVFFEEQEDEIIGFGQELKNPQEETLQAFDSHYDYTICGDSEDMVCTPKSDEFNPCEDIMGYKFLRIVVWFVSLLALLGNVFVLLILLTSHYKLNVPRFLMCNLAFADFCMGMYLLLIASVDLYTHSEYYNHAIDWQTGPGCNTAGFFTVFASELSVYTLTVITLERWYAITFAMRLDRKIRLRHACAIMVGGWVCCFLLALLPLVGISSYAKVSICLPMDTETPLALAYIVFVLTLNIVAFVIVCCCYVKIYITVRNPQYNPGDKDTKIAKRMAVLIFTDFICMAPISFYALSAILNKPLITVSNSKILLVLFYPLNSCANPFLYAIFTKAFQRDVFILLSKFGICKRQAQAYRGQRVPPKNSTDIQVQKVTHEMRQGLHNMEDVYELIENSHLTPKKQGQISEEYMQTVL
Outline: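 TSHR-HEK293 cells (800/well) plated 18 h, then compounds with Ro20-1724 and TSH at 1.5 ng/mL final, 30 min at room temperature. cAMP quantified by HTRF (cAMP-d2/anti-cAMP-cryptate, 1 h); 15 concentrations in triplicate.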

[18] = qHTS assay to identify small molecule antagonists of the sonic hedgehog signaling (Shh) pathway (AID 1259369; calls by dose curve; also: nearly all actives have a fitted effect of over 45% in size; also: potency is read from the fitted curve at half-maximal effect)
Outline: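 Read-out is luminescence from a firefly luciferase gene controlled by the Gli1 response element, in 3T3Gli1-Luc cells pre-incubated 4hr then exposed to compounds and conditioned medium for 24hr.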

Measured: Potency

CCN(CC)c1nc(C)cc(OP(=S)(OC)OC)n1
inactive: [1] | [2] | [3] | [4] | [5] | [6] | [7] | [8] | [9] | [10] | [11] | [12]

Nc1cc2c3c(c1)C(c1ccccc1)=N[C@@H](NC(=O)c1cccnc1)C(=O)N3CC2
inactive: [1] | [2] | [3] | [4] | [5] | [6] | [8] | [13] | [9] | [10] | [14] | [11] | [12] | [15]

Fc1cc(Br)ccc1CBr
inactive: [1] | [2] | [3] | [4] | [5] | [6] | [7] | [8] | [13] | [9] | [10] | [16] | [11] | [12] | [15] | [17]

CC(=O)CCc1ccc2c(c1)OCO2
inactive: [1] | [2] | [3] | [4] | [5] | [6] | [7] | [18] | [10] | [14] | [11] | [12] | [15] | [17]

ClC(Br)Br
inactive: [1] | [2] | [3] | [4] | [5] | [6] | [7] | [18] | [13] | [9] | [10] | [14] | [11] | [12] | [15] | [17]

C(CCOCC1CO1)COCC1CO1 (stereo unspecified)
inactive: [1] | [2] | [3] | [4] | [5] | [6] | [7] | [8] | [10] | [14] | [11] | [12] | [15] | [17]

C[N+](C)=CCl
inactive: [1] | [2] | [3] | [4] | [5] | [6] | [7] | [8] | [13] | [10] | [14] | [11] | [12] | [15]

N#Cc1ccncc1
inactive: [1] | [2] | [3] | [4] | [5] | [6] | [8] | [13] | [9] | [10] | [14] | [11] | [12]

ClC(Cl)C(Cl)Cl
inactive: [1] | [2] | [3] | [4] | [5] | [6] | [8] | [18] | [13] | [9] | [10] | [14] | [11] | [12]

OC(c1ccc(F)cc1)(c1cncnc1)c1ccccc1Cl (stereo unspecified)
inactive: [1] | [2] | [3] | [4] | [5] | [6] | [7] | [8] | [13] | [10] | [14] | [12] | [15] | [17]

CCC(=O)c1ccccc1
inactive: [1] | [2] | [3] | [4] | [5] | [6] | [7] | [13] | [9] | [10] | [16] | [11] | [12] | [15] | [17]

Cc1nc(N)nc(N)n1
inactive: [1] | [2] | [3] | [4] | [5] | [6] | [7] | [8] | [10] | [14] | [11] | [12] | [15]

CCOP(=S)(OCC)Oc1ncn(-c2ccccc2)n1
inactive: [1] | [2] | [3] | [4] | [5] | [6] | [7] | [18] | [13] | [9] | [10] | [16] | [12] | [15] | [17]

CCC(Cl)[N+](=O)[O-] (stereo unspecified)
inactive: [1] | [2] | [3] | [4] | [5] | [6] | [7] | [18] | [9] | [10] | [14] | [11] | [12] | [15] | [17]

CC(C)CP(=S)(S)CC(C)C
inactive: [1] | [2] | [3] | [4] | [5] | [6] | [7] | [8] | [10] | [12] | [15]

CCC/C(=N\OCC)C1=C(O)CC(CC(C)SCC)CC1=O (stereo unspecified)
active: [18] 30.8 µM
inactive: [1] | [2] | [3] | [4] | [5] | [6] | [8] | [9] | [10] | [14] | [12] | [15]

BrCCCCCCBr
active: [18] 24.3 µM
inactive: [1] | [2] | [3] | [4] | [5] | [6] | [7] | [13] | [9] | [10] | [11] | [12] | [15] | [17]

ClCCCN1CCN(c2cccc(Cl)c2)CC1
inactive: [1] | [2] | [3] | [4] | [5] | [6] | [7] | [8] | [10] | [11] | [12] | [15] | [17]

CC(C(=O)c1ccccc1)N(C)C (stereo unspecified)
inactive: [1] | [2] | [3] | [4] | [5] | [6] | [7] | [8] | [9] | [10] | [16] | [11] | [12] | [15] | [17]

O=C(Cc1ccccc1)OCc1ccccc1
inactive: [1] | [2] | [3] | [5] | [6] | [7] | [8] | [18] | [13] | [9] | [10] | [11] | [12] | [15] | [17]

ClC(Cl)(Cl)C(Cl)(Cl)Cl
inactive: [1] | [2] | [3] | [4] | [6] | [7] | [9] | [10] | [14] | [11] | [12]

O=[N+]([O-])c1ccc2c3c(cccc13)CC2
inactive: [1] | [2] | [3] | [4] | [5] | [6] | [8] | [13] | [9] | [10] | [14] | [12] | [15] | [17]

CCCCOC(=O)[C@@H](C)Oc1ccc(Oc2ccc(C#N)cc2F)cc1
inactive: [1] | [2] | [3] | [4] | [6] | [7] | [8] | [13] | [9] | [10] | [14] | [11] | [12] | [15]

COc1cc(C[C@@H](C)N)c(OC)cc1C
inactive: [1] | [2] | [3] | [4] | [6] | [18] | [9] | [10] | [14] | [11] | [12] | [15]

COP(N)(=S)Oc1ccccc1C(=O)OC(C)C (stereo unspecified)
inactive: [1] | [2] | [3] | [4] | [6] | [7] | [8] | [18] | [10] | [14] | [16] | [11] | [12] | [15] | [17]

CC(=O)C(Cl)Cl
inactive: [1] | [2] | [3] | [4] | [6] | [7] | [8] | [18] | [10] | [11] | [12] | [15] | [17]

CSc1nc(N=[N+]=[N-])nc(NC(C)C)n1
inactive: [1] | [2] | [3] | [4] | [6] | [7] | [8] | [10] | [11] | [12] | [15]
